Assay results as given in PubChem BioAssay (NCATS).
Results filed as inconclusive are left out. The source made the active and inactive calls. The call rests on the fitted dose curve; in most records, active means well fitted cell-killing curve with a large enough effect; inconclusive means small, poorly fitted or top-dose-only effect; inactive means flat fitted curve, though single readings scatter.

How the values were obtained:
[1] = Cell Viability - LYMP2-025 (AID 976); further: series mostly up to about 92 µM
Summary of the method: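 Human lymphoblastoid LYMP2-025 cells, 2500/well, exposed 24 h at 37 C in complete medium in 1536-well qHTS. Viability as cellular ATP by CellTiter-Glo luminescence; AC50 from Hill fits of concentration-response data.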

[2] = Cell Viability - LYMP2-002 (AID 977); further: series mostly up to about 92 µM
Summary of the method: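 Luminescent ATP readout (CellTiter-Glo, 30 min room temperature) after 24 h compound exposure at 37 C of a human lymphoblastoid line, 2500 cells/well. AC50 values derived by standard Hill fitting of qHTS concentration-response data.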

[3] = Cell Viability - LYMP2-006 (AID 978); further: series mostly up to about 92 µM; nearly all actives have a fitted effect of over 60% in size
Summary of the method: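 qHTS, 1536-well; 2500 cells/well, 5 hr 37 C; cpd 24 hr 37 C; CellTiter-Glo 30 min RT; luminescence. Tetraoctylammonium bromide pos. ctrl. AC50 via Hill eqn.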

[4] = Cell Viability - LYMP2-007 (AID 979);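 further: cells exposed to compound for 24 h before reading; nearly all actives have a fitted effect of over 60% in size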
Summary of the method: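 Human lymphoblastoid LYMP2-007 cells (2500/well) preincubated 5 h at 37 C, then treated 24 h at 37 C in complete medium. Viability by CellTiter-Glo ATP luminescence after 30 min at room temperature; AC50 from Hill fits.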

[5] = Cell Viability - LYMP2-008 (AID 980); further: nearly all actives have a fitted effect of over 60% in size
Summary of the method: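 LYMP2-008 lymphoblastoid cells (2500/well) plated 5 h, then treated 24 h at 37 C in complete medium. Viability read as intracellular ATP by CellTiter-Glo luminescence after 30 min at room temperature; AC50 from Hill fits.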

[6] = Cell Viability - LYMP2-010 (AID 981); further: nearly all actives have a fitted effect of over 55% in size
Summary of the method: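 Human lymphoblastoid LYMP2-010 cells (2500/well) treated 24 h at 37 C in complete medium; viability read as intracellular ATP by CellTiter-Glo luminescence. AC50 from Hill fits of concentration-response data; tetraoctylammonium bromide positive control.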

[7] = Cell Viability - LYMP2-012 (AID 982);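 further: cellular ATP by luciferase luminescence where a drop means cytotoxicity; cells exposed to compound for one day before reading; nearly all actives have a fitted effect of over 55% in size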
[8] = Cell Viability - LYMP2-014 (AID 983); further: series mostly up to about 92 µM; nearly all actives have a fitted effect of over 50% in size
Summary of the method: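 LYMP2-014 human lymphoblastoid cells, 2500/well, treated 24 h at 37 C in complete medium; viability by CellTiter-Glo ATP luminescence after 30 min at room temperature. AC50 from Hill fits of qHTS concentration-response; tetraoctylammonium bromide positive control.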

[9] = Cell Viability - LYMP2-016 (AID 984); further: nearly all actives have a fitted effect of over 55% in size
Summary of the method: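 qHTS, 1536-well: 2500 LYMP2-016 cells/well, 5 hr 37 C, compound added, 24 hr 37 C, CellTiter-Glo 30 min RT, luminescence. Tetraoctylammonium bromide positive control. AC50 via Hill fit.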

[10] = Cell Viability - LYMP2-018 (AID 985);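 further: compound exposure lasted 24 hr at 37 °C; nearly all actives have a fitted effect of over 50% in size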
Summary of the method: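 Human lymphoblastoid LYMP2-018 cells, 2500/well, settled 5 hr at 37 C then exposed to compound 24 hr at 37 C; intracellular ATP measured by CellTiter-Glo luminescence. AC50 from Hill-equation concentration-response fits.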

Measured: Potency

c1ccc2n[nH]nc2c1
inactive: [1] | [2] | [3] | [4] | [5] | [6] | [7] | [8] | [9] | [10]

CC1CCCO1 (stereo not drawn)
inactive: [1] | [2] | [3] | [4] | [5] | [6] | [7] | [8] | [9] | [10]

CC(C)Cc1nccs1
inactive: [1] | [2] | [3] | [4] | [5] | [6] | [7] | [8] | [9] | [10]

FB(F)F
inactive: [1] | [2] | [3] | [4] | [5] | [6] | [7] | [8] | [9] | [10]

CNc1ccccc1
inactive: [1] | [2] | [3] | [4] | [5] | [6] | [7] | [8] | [9] | [10]

CC/C(C)=N/O
inactive: [1] | [2] | [3] | [4] | [5] | [6] | [7] | [8] | [9] | [10]

Cc1ccc([N+](=O)[O-])c(N)c1
inactive: [1] | [2] | [3] | [4] | [5] | [6] | [7] | [8] | [9] | [10]

O=C(Cl)c1ccccc1[N+](=O)[O-]
inactive: [1] | [2] | [3] | [4] | [5] | [6] | [7] | [8] | [9] | [10]

CC(=O)c1ccccn1
inactive: [1] | [2] | [3] | [4] | [5] | [6] | [7] | [8] | [9] | [10]

O=Cc1ccc(C(=O)O)cc1
inactive: [1] | [2] | [3] | [4] | [5] | [6] | [7] | [8] | [9] | [10]

Nc1nc(-c2ccccc2)cs1
inactive: [1] | [2] | [3] | [4] | [5] | [6] | [7] | [8] | [9] | [10]

CNc1ccc([N+](=O)[O-])cc1
inactive: [1] | [2] | [3] | [4] | [5] | [6] | [7] | [8] | [9] | [10]

Fc1ccccc1
inactive: [1] | [2] | [3] | [4] | [5] | [6] | [7] | [8] | [9] | [10]

C=C(C)C(=O)OCC(C)O (stereo not drawn)
inactive: [1] | [2] | [3] | [4] | [5] | [6] | [7] | [8] | [9] | [10]

CC(O)CC(C)O (stereo not drawn)
inactive: [1] | [2] | [3] | [4] | [5] | [6] | [7] | [8] | [9] | [10]

C=CCCCC
inactive: [1] | [2] | [3] | [4] | [5] | [6] | [7] | [8] | [9] | [10]

CCC(C)(C)C
inactive: [1] | [2] | [3] | [4] | [5] | [6] | [7] | [8] | [9] | [10]

CCCCCCCCCCCCC1CO1 (stereo not drawn)
inactive: [1] | [2] | [3] | [4] | [5] | [6] | [7] | [8] | [9] | [10]

C=CCn1c(=O)n(CC=C)c(=O)n(CC=C)c1=O
inactive: [1] | [2] | [3] | [4] | [5] | [6] | [7] | [8] | [9] | [10]

O=C(O[C@@H](C(=O)O)[C@@H](OC(=O)c1ccccc1)C(=O)O)c1ccccc1
inactive: [1] | [2] | [3] | [4] | [5] | [6] | [7] | [8] | [9] | [10]

Nc1c(Cl)cc(Cl)cc1Cl
inactive: [1] | [2] | [3] | [4] | [5] | [6] | [7] | [8] | [9] | [10]

C=C(C)OC(C)=O
inactive: [1] | [2] | [3] | [4] | [5] | [6] | [7] | [8] | [9] | [10]

CCCCCCCCN
inactive: [1] | [2] | [3] | [4] | [5] | [6] | [7] | [8] | [9] | [10]

O=[N+]([O-])c1c(Cl)cc(Cl)cc1Cl
inactive: [1] | [2] | [3] | [4] | [5] | [6] | [7] | [8] | [9] | [10]

Nc1ccc(F)cc1F
inactive: [1] | [2] | [3] | [4] | [5] | [6] | [7] | [8] | [9] | [10]

COCCOC(=O)c1ccccc1C(=O)OCCOC
inactive: [1] | [2] | [3] | [4] | [5] | [6] | [7] | [8] | [9] | [10]

CCCCN(CCO)CCCC
inactive: [1] | [2] | [3] | [4] | [5] | [6] | [7] | [8] | [9] | [10]

CCOc1cccc(N)c1
inactive: [1] | [2] | [3] | [4] | [5] | [6] | [7] | [8] | [9] | [10]

COc1ccc(N)c(C)c1
inactive: [1] | [2] | [3] | [4] | [5] | [6] | [7] | [8] | [9] | [10]

NC(=O)c1ccccc1[N+](=O)[O-]
inactive: [1] | [2] | [3] | [4] | [5] | [6] | [7] | [8] | [9] | [10]

C/C(C=O)=C/c1ccccc1
inactive: [1] | [2] | [3] | [4] | [5] | [6] | [7] | [8] | [9] | [10]

CC(O)COC(C)(C)C (stereo not drawn)
inactive: [1] | [2] | [3] | [4] | [5] | [6] | [7] | [8] | [9] | [10]

Cc1cccc(C(=O)O)c1
inactive: [1] | [2] | [3] | [4] | [5] | [6] | [7] | [8] | [9] | [10]

CCC(C)O (stereo not drawn)
inactive: [1] | [2] | [3] | [4] | [5] | [6] | [7] | [8] | [9] | [10]

CC(=O)CC(C)C
inactive: [1] | [2] | [3] | [4] | [5] | [6] | [7] | [8] | [9] | [10]

CCC(C)=O
inactive: [1] | [2] | [3] | [4] | [5] | [6] | [7] | [8] | [9] | [10]

C(=C/c1ccccc1)/c1ccccc1
inactive: [1] | [2] | [3] | [4] | [5] | [6] | [7] | [8] | [9] | [10]

NC(=O)NC(N)=O
inactive: [1] | [2] | [3] | [4] | [5] | [6] | [7] | [8] | [9] | [10]

COC(=O)CS
inactive: [1] | [2] | [3] | [4] | [5] | [6] | [7] | [9] | [10]

Cc1cccc2sc(N)nc12
inactive: [1] | [2] | [3] | [4] | [5] | [6] | [8] | [9] | [10]

CCCC(C)CO (stereo not drawn)
inactive: [1] | [2] | [3] | [4] | [5] | [6] | [7] | [9] | [10]

N#Cc1ccccc1
inactive: [1] | [2] | [3] | [4] | [5] | [6] | [7] | [9] | [10]

CC1(N)CCC(C(C)(C)N)CC1 (stereo not drawn)
inactive: [1] | [2] | [3] | [4] | [5] | [6] | [7] | [9] | [10]

ClC/C=C/CCl
inactive: [1] | [2] | [3] | [4] | [5] | [6] | [10]

Oc1cccc(Nc2ccccc2)c1
inactive: [1] | [2] | [3] | [4] | [5] | [7] | [8] | [9] | [10]

Cc1ccc(C(=O)O)cc1
inactive: [1] | [2] | [3] | [4] | [5] | [6] | [7] | [9] | [10]

Cc1ccc2c(c1[N+](=O)[O-])C(=O)c1ccccc1C2=O
inactive: [1] | [2] | [3] | [4] | [5] | [6] | [7] | [9] | [10]

CCCCOCCOCCSC#N
inactive: [1] | [2] | [3] | [4] | [5] | [6] | [7] | [9] | [10]

CCOc1ccccc1N
inactive: [1] | [2] | [3] | [4] | [5] | [6] | [7] | [9] | [10]

CCCCC(CC)C(=O)O (stereo not drawn)
inactive: [1] | [2] | [3] | [4] | [5] | [6] | [7] | [9] | [10]

CCOc1cc(OCC)c(C(C)=O)cc1OCC
inactive: [1] | [2] | [3] | [4] | [5] | [6] | [7] | [9] | [10]

Oc1c(Cl)ccc(Cl)c1Cl
inactive: [1] | [2] | [3] | [4] | [5] | [7] | [8] | [9] | [10]

C[C@@H]1CC2(OC[C@]3(C)O[C@H]23)O[C@H]2C[C@@]3(C)[C@@H]4CC[C@H]5C(C)(C)C(O[C@@H]6OC[C@@H](O)[C@H](O)[C@H]6O)CC[C@@]56C[C@@]46CC[C@]3(C)[C@@H]12 (stereo partly drawn)
inactive: [1] | [2] | [3] | [4] | [5] | [7] | [8] | [9] | [10]

O=C1OC(=O)c2cc([N+](=O)[O-])ccc21
inactive: [1] | [2] | [3] | [4] | [5] | [7] | [8] | [9] | [10]

COc1cccc2sc(N)nc12
inactive: [1] | [2] | [3] | [4] | [5] | [6] | [7] | [9] | [10]

c1ccsc1
inactive: [1] | [2] | [3] | [4] | [5] | [6] | [7] | [9] | [10]

NC(=O)/N=N/C(N)=O
inactive: [1] | [2] | [3] | [4] | [5] | [7] | [8] | [9] | [10]

CCCOCC(C)O (stereo not drawn)
inactive: [1] | [2] | [3] | [4] | [5] | [6] | [7] | [9] | [10]
